# Reference: PMC4336329 (PLoS ONE, 2015)
# Among all 310,000 compounds or so, about 14,000 (4.5%) showed an effect of 50% or more. Effects have a minus sign here. Only a selection was taken, and strong results are over-represented in it overall.
# Biological target: human ether-à-go-go-related gene (hERG) potassium channel (human, UniProt Q12809)
# Test: primary screen, population patch clamp on CHO cells stably expressing hERG; higher = less effect of the substance
# 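Further: peak tail current of the secondary pulse compared with the same well before compound.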
# Chain of human ether-à-go-go-related gene (hERG) potassium channel (Q12809 whole entry, looked up): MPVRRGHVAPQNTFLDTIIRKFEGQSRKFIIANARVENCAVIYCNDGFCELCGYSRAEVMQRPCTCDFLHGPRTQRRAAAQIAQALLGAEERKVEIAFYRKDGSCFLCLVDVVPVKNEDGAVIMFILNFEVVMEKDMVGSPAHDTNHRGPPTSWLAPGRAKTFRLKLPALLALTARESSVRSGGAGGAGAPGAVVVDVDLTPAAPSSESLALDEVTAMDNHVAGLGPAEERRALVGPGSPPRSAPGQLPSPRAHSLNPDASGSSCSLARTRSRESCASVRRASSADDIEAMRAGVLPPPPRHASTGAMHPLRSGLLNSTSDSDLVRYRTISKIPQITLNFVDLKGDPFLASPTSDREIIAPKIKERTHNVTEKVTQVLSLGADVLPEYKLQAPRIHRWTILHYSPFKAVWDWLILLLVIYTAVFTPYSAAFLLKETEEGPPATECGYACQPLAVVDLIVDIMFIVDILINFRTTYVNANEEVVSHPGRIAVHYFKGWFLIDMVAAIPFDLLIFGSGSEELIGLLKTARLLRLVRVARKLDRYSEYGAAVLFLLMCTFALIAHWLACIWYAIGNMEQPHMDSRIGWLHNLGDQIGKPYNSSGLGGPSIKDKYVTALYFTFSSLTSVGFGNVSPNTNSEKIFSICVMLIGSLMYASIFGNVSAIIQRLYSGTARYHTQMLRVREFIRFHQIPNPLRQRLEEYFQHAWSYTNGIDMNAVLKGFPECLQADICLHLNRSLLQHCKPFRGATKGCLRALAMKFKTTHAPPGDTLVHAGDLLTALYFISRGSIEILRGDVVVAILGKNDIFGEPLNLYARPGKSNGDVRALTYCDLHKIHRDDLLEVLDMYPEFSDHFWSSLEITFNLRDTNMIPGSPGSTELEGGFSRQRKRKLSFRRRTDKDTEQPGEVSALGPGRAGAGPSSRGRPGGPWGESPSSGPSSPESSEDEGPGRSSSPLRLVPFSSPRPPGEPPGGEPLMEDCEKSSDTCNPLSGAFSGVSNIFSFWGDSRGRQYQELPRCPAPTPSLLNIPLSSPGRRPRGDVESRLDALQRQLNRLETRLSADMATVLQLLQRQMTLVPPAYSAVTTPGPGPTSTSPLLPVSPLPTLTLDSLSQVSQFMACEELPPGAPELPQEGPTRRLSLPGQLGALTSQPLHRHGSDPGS
row,SMILES,"hERG current change (%, negative = inhibition) at 10uM"
1,CC1CN(c2nn3c(=O)c4ccccc4nc3c3ccccc23)CC(C)O1 (stereo not shown),-25.7%
2,COc1ccc(-c2nn(-c3ccccc3)cc2CN(C)CCn2ccnc2C)c(F)c1,-57.6%
3,O=C(CN1CCN(Cc2ccc3c(c2)OCO3)CC1)Nc1cc(S(=O)(=O)N2CCCC2)ccc1Cl,-18.8%
4,Nc1c(C=C2C=CC(=O)C=C2)c(=O)nc2sc(CC(=O)N3CCCC3)nn12,8.79%
5,O=C(NC(=S)N1CCN(Cc2ccccc2)CC1)c1ccccc1,6.47%
6,COC(=O)c1cccc(NC(=O)C23CC4CC(C2)CC(n2cncn2)(C4)C3)c1,-25.4%
7,CCOc1ccc(C2=CSC3=NCCN23)cc1,-4.08%
8,CC(=O)c1ccc(OCC(O)CN2CCN(Cc3ccc4c(c3)OCO4)CC2)cc1 (stereo not shown),-34.8%
9,Cc1cccc(-n2c(C)cc(/C=N\NC(=O)c3ccco3)c2C)c1,-12.8%
10,CCOc1ccc(N(C(=O)c2ccc(S(=O)(=O)N3CCCC3)cc2)C2C=CS(=O)(=O)C2)cc1 (stereo not shown),-51.9%
11,CCc1ccc(-c2nc(C(N)=O)c3[nH]c(=O)n(-c4ccccc4OC)c3n2)cc1,-0.102%
12,OC(COc1ccc(F)cc1)CN1CCN(CC(O)COc2ccc(F)cc2)CC1 (stereo not shown),-71.5%
13,CC(C)[C@H](NC(=O)NCCc1ccc(Cl)cc1)C(=O)O,5.9%
14,COc1ccc(N2CCN(CCCNC(=O)Nc3ccccc3)CC2)cc1,-64.5%
15,CC(=O)c1cccc(CN2CCC(C(=O)Nc3ccc(-c4cccc(C)c4)cc3)CC2)c1,2.59%
16,COc1ccc(/C=C/C(=O)OCC(=O)c2c(N)n(C)c(=O)n(C)c2=O)cc1,5.38%
17,CCC(C)Sc1ccc([C@H]2N[C@@](C)(C(=O)OC)[C@H]3C(=O)N(CC)C(=O)[C@@H]23)cc1.O=C(O)C(F)(F)F (stereo partly shown),7.25%
18,Cc1csc2nc(O)c(C(=O)NCCCc3ccccc3)c(=O)n12,-20%
19,O=C(Cc1ccsc1)N1CCN(S(=O)(=O)c2cc(C(F)(F)F)cc(C(F)(F)F)c2)CC1,1.69%
20,CCc1nc(SCc2ccccc2C#N)n[nH]1,13.4%
21,O=C(Cc1ccc(S(=O)(=O)N2CCOCC2)s1)N1CCN(c2ccc(C(F)(F)F)cc2[N+](=O)[O-])CC1,-54.8%
22,CC1(C)C2CCC13CS(=O)(=O)N[C@@H]3C2 (stereo partly shown),20.5%
23,O=C(NC(NNc1ccc([N+](=O)[O-])cc1)(C(F)(F)F)C(F)(F)F)c1ccc(F)cc1,-2.67%

row,SMILES,"hERG current change (%, negative = inhibition) at 10uM"
1,CN(CC(=O)Nc1cccc(C#N)c1)Cc1ccc(Cl)cc1,-34.1%
2,Clc1ccc(Cc2ccccc2)nn1,4.59%
3,Cc1ccc2c(C)nc(Nc3ncc4c(n3)CCCC4=O)nc2c1,-12.4%
4,Clc1ccccc1/C=C/C=N/Nc1nc(N2CCOCC2)nc(N2CCOCC2)n1,-58.4%
5,CC(C)Cn1c(N)c(C(=O)COC(=O)c2ccc([N+](=O)[O-])o2)c(=O)n(C)c1=O,-69.5%
6,COc1cccc(NC(C(=O)Nc2cccc(C(C)=O)c2)c2ccccc2)c1 (stereo not shown),-7.56%
7,Cc1cccc(OCC(=O)Nc2ccc(N3CCN(C(=O)c4ccco4)CC3)cc2)c1,-28.1%
8,CCOc1ccc(C(C(=O)NC2CCCCC2)N(C(=O)Cc2cccs2)c2ccc(-n3cnnn3)c(OC)c2)cc1 (stereo not shown),-15.7%
9,COCCN1C(=O)N(c2ccccc2)C(=O)C1CC(=O)Nc1cc(OC)cc(OC)c1 (stereo not shown),14%
10,COC(=O)c1sc(NC(=O)CSc2nnc(Cn3nnc4ccccc43)n2C)nc1C,23.9%
11,CCOC(=O)c1c(NC(=O)COc2ccccc2F)sc2c1CC(C)(C)NC2(C)C,5.17%
12,O=C1NC(=Nc2ccccc2)S/C1=C/c1cccnc1,15.9%
13,CC(=O)N(CCC(Cc1ccccc1)c1ccco1)Cc1ccco1 (stereo not shown),-28.4%
14,COc1ccc(C(=O)NCCCc2nc3ccccc3n2Cc2ccccc2C)cc1OC,-55.4%
15,CN(CCOc1ccccc1)C(=O)C1CCC(=O)N(CCN2CCOCC2)C1 (stereo not shown),16.5%
16,O=C(NCCc1ccccc1)c1ccc(CS(=O)Cc2ccc(Cl)cc2)o1 (stereo not shown),-58.8%
17,Cc1cc(Nc2ccccc2O)c2ccccc2n1.Cl,-18.6%
18,COc1ccc(/C=C(\NC(=O)c2ccco2)C(=O)NCc2ccco2)cc1,8.89%
19,COc1ccc(C(CNC(=O)c2cccc(NC(=O)c3cccs3)c2)N2CCCC2)cc1 (stereo not shown),-58.8%
20,C/C=C(/C)C(=O)OC1c2c(ccc3ccc(=O)oc23)OC(C)(C)C1OC(=O)/C(C)=C\C (stereo not shown),-12.3%
21,Cc1cc(OC(C)C(=O)NCc2ccncc2)c2c(C)cc(=O)oc2c1 (stereo not shown),-49.2%
22,CC1CCN(c2ccc(C(=O)N3CCOCC3)cc2[N+](=O)[O-])CC1,-0.762%
23,O=C(O)CCCC(=O)OCCCCc1cccs1,-2.23%
